NS1 inh = inhibitors of influenza NS1 protein function; AID 2326; Potency, µM (top dose mostly 46.1 µM), inactives show at the highest dose activity, positive = more growth; 270,000 compounds, 0.4% hits; calls by dose curve; also: actives are rising curves; nearly all actives have a fitted effect of over 50% in size
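S. cerevisiae expressing influenza A NS1, grown in glucose, washed, then diluted 1:100 into pH 6.0 -URA galactose medium with 23 nl compound. Growth recovery read as OD600; NS1-free strain serves as control.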
SARS PLpro yeast = blocks SARS-CoV papain-like protease in a yeast assay | S. cerevisiae expressing SARS-CoV PLpro, growth rescue | Potency, µM (top dose mostly 32.9 µM), for the others: top-dose activity, positive = growth rescue, hits mostly activators | 330,000 compounds, 0.19% hits; calls by dose curve; also: 0% is about no effect; nearly all actives have a fitted effect of over 55% in size
Pf growth 48h = inhibits P. falciparum growth in the first generation, 48 h | P. falciparum luciferase growth in erythrocytes, 48 h | Potency, µM (highest dose often 28.7 µM), without a hit: top-dose activity change, negative = inhibition, most hits filed as inhibitors | 310,000 compounds, 5.9% hits; also: % is scaled to controls: 0 for no effect and ±100 for the full control effect
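Firefly luciferase activity from engineered P. falciparum reports growth; inhibitors lower the luminescent signal. Cultures contained 2% hematocrit erythrocytes at 0.1% final parasitemia.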
Pf growth 96h = inhibits malaria parasite growth, 96 h | Potency, µM (titrated, usually from 28.7 µM), inactives show at the highest dose activity change, negative = inhibition, actives largely listed as inhibitors | 320,000 compounds, 6.9% hits | P. falciparum luciferase reporter growth, 96 h | AID 504834; also: % is scaled to controls: 0 for no effect and ±100 for the full control effect
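Luminescence readout: decreased luciferase signal marks inhibited growth of reporter-expressing P. falciparum in infected red cells (2% hematocrit, 0.05% parasitemia final), exposed to compound two generations (96 h, 37 C, 5% CO2).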
Active calls of the source: *; ? = inconclusive; nt = no result given; [ ] = dose if it differs, or a comment. Hits are enriched below; roughly 10% of the tested compounds scored in any of these assays. Unless noted, calls follow the shape of the dose curve; as a rule, active = well fitted inhibition curve with a large enough effect; inconclusive = small, poorly fitted or top-dose-only effect, or another doubt; inactive = no such curve, though single readings can be large or run the other way. Potency is read from the fitted curve at half-maximal effect.

SMILES	NS1 inh	SARS PLpro yeast	Pf growth 48h	Pf growth 96h
CC1CN(S(=O)(=O)c2ccc(C(=O)Nc3nc(-c4cc5ccccc5o4)cs3)cc2)CC(C)O1 (stereo not drawn)	8%	-11%	0%	0%
CN(C)CCCNC(=O)C(=O)Nc1ccc2c(c1)N(S(=O)(=O)c1cccs1)CCC2	nt	0%	9.3µM*	?
COc1ccc(OC)c(-n2c(C)cc(/C=C3\C(=N)N4N=C(CC(=O)N5CCOCC5)SC4=NC3=O)c2C)c1	23%	-3%	?	12µM*
Cc1cccc(N2CCN(C(=O)Cn3cccc3)CC2)c1C	-56%	-7%	nt	4.1µM*
COc1cccc(CC(=O)OCC(=O)c2cc(OC)c(OC)c(OC)c2)c1	nt	0%	nt	nt
COCCN(C(=O)COC(=O)c1nc(Cl)ccc1Cl)c1c(N)n(Cc2ccccc2)c(=O)[nH]c1=O	nt	-1%	11%	57%
CC(=O)Nc1cccc(NC(=O)COC(=O)CO/N=C(\C)c2ccc3c(c2)OCO3)c1	-5%	-3%	11%	59%
COc1ccc(-c2cc(C(=O)NCC(c3ccco3)N(C)C)c3ccccc3n2)cc1OC (stereo not drawn)	nt	2%	?	?
O=C(Nc1ccc(F)c(F)c1)C1CCN(S(=O)(=O)c2cccs2)CC1	nt	4%	?	?
CN(C)S(=O)(=O)N1CCC(Oc2cccc(C(=O)N3CCCCCCC3)c2)CC1	4%	-1%	?	-17%
Cc1ccc(/C=C(\NC(=O)c2ccccc2)C(=O)NC2CCN(Cc3ccccc3)CC2)o1	12%	6%	?	0%
Cn1c(N)c(C(=O)COC(=O)Cc2ccc(Cl)cc2)c(=O)n(C)c1=O	nt	2%	?	-15%
CCN(CC(=O)NCc1cccs1)C(=O)c1cccc(S(=O)(=O)NCc2ccccc2)c1	nt	1%	?	4%
FC(F)(F)c1ccccc1-n1c(-c2ccco2)n[nH]c1=S	10%	-2%	113%	10%
CSCC[C@H](NC(=O)COc1ccc(Cl)cc1Cl)c1nc2ccccc2[nH]1	-4%	4%	-5%	?
Oc1ccc(CN2CCCc3ccccc32)c2cccnc12	-55%	19%	13µM*	12%
Cc1ccc(C(=O)NCC(=O)Nc2ccc(Cl)cc2)s1	nt	-2%	nt	nt
O=C(NNC(=O)C1CC(=O)N(Cc2ccccc2)C1)c1ccc(Br)cc1 (stereo not drawn)	9%	24%	26%	2.3µM*
CCN(CC(=O)Nc1c(F)cccc1F)C(=O)c1ccc2c(c1)OCO2	nt	2%	0%	-26%
Cc1ccc(-c2cc(C(F)F)nc(NCc3cccs3)n2)cc1	-8%	-19%	11%	2.6µM*
CCOC(=O)C1=C(C)NC2=C(C(=O)C(C(=O)OCC)C(c3ccco3)C2)C1c1ccccn1 (stereo not drawn)	0%	9%	-25%	-3%
COc1ccccc1NS(=O)(=O)c1cccc(C(=O)NCC2(N(C)C)CCCCC2)c1	nt	-2%	-27%	?
COc1cccc(CN2CC(C(=O)NCCSc3nnnn3C)CCC2=O)c1 (stereo not drawn)	7%	7%	1%	21%
C=C(C)CNC(=O)c1ccc(OC2CCN(S(=O)(=O)N(C)C)CC2)cc1	-4%	-2%	2%	13µM*
CCOC(=O)c1cc(CC)sc1NC(=O)CSc1nc2ccccc2c(=O)n1Cc1ccco1	20%	-17%	22%	45%
SMILES	NS1 inh	SARS PLpro yeast	Pf growth 48h	Pf growth 96h
CCOc1cccc(-c2cc(-c3n[nH]c(=S)n3CC)c3ccccc3n2)c1	10%	-24%	13µM*	12µM*
O=C(COC(=O)c1nn(-c2ccccc2C(F)(F)F)cc1O)c1ccc(OC(F)F)cc1	nt	0%	3%	22%
Cn1cc(C=O)c2ccccc21	3%	-1%	51%	10µM*
O=C1C2[C@@H](c3ccccc3)N[C@@H](c3ccccc3)C1[C@H](c1ccccc1)N[C@H]2c1ccccc1	0%	nt	nt	nt
Cc1ccc([N+](=O)[O-])cc1S(=O)(=O)Nc1ccc(C(=O)N2CCN(C(=O)c3ccco3)CC2)cc1	nt	-6%	?	?
CCOc1ccccc1N(CC(=O)Nc1ccccc1F)S(=O)(=O)c1ccccc1	-3%	-3%	10µM*	?
O=C(NC(=O)c1ccccc1O)c1ccc(C(F)(F)F)cc1	6%	-4%	?	2.3µM*
CCOC(=O)CSc1nnc2n1C(C)(C)Cc1ccccc1-2	-5%	-20%	-13%	?
COCCCNC(=O)CSc1nc2cc3c(cc2c(=O)n1CCCC(=O)NCc1ccc(OC)cc1)OCO3	nt	0%	-16%	10µM*
Cc1cccc(/C=C(\c2nc3ccccc3[nH]2)S(=O)(=O)c2ccccc2)c1	10%	-6%	3.7µM*	?
COc1ccc(N(C(=O)/C=C/C(=O)Nc2cc(C)on2)C(C(=O)NC2CCCC2)c2ccccc2C)cc1 (stereo not drawn)	5%	5%	9.3µM*	5%
CC(C)(C)OC(=O)NCc1ccc(NC(=O)c2nc[nH]c2C(=O)N[C@@H](Cc2ccccc2)C(=O)OCc2ccccc2)cc1	?	1%	8.3µM*	4.1µM*
CCOC(=O)c1cnc2ccc(C(=O)OC)cc2c1NCCc1ccc(OC)c(OC)c1	22%	-12%	10µM*	1%
CC(C)CCNC(=O)c1onc(CSc2ccc(F)c(F)c2)c1C(=O)NCCC(C)C	?	-4%	12µM*	10µM*
CC(C)(C)c1ccccc1OCCCCN1CCCC1	-7%	3%	nt	nt
